Reference: PubChem BioAssay AID1159580 (chemical genetic matrix, 2015)
The campaign covered roughly 5,500 compounds. About 2,000 (36%) were called active. Not shown: some 18% with an inconclusive outcome. No stated cut-off is given here; in the data, active means normalized growth mostly below about 0.91 (no sharp cut-off); inconclusive means no clear call, values can overlap the other calls; inactive means mostly above about 0.92. Some of the results follow.

Test: chemical genetic growth profiling, strain panel (AID 1159580);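 further: tested at 20 µM; growth read once vehicle control cultures reached saturation at 30 °C; 1 = growth at the plate median or of vehicle wells; lower values mean less growth of the strain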
Conditions: growth OD

Measured: normalized growth

COc1c(C2COc3cc4c(cc3C2=O)CC(O)C(C)(C)O4)ccc2c1CCC(C)(C)O2 (configuration not stated)
inactive: S. cerevisiae deletion strains, locus YBR021W, strain FUR4, active compounds read low 0.992 | S. cerevisiae deletion strains, locus YBR229C, strain ROT2, active compounds read low 1.01 | S. cerevisiae deletion strains, locus YCL029C, strain bik1, active compounds read low 1.01 | S. cerevisiae deletion strains, locus YDL035C, strain GPR1, active compounds read low 1.02 | S. cerevisiae deletion strains, locus YDL074C, strain BRE1, active compounds read low 1.05 | S. cerevisiae deletion strains, locus YDL101C, strain DUN1, active compounds read low 1.02 | S. cerevisiae deletion strains, locus YDL134C, strain PPH21, active compounds read low 1.05 | S. cerevisiae deletion strains, locus YDL185W, strain tfp1, active compounds read low 1.05 | S. cerevisiae deletion strains, locus YDL192W, strain arf1, active compounds read low 1.01 | S. cerevisiae deletion strains, locus YDR101C, strain arx1, active compounds read low 0.982 | S. cerevisiae deletion strains, locus YDR162C, strain NBP2, active compounds read low 1.02 | S. cerevisiae deletion strains, locus YDR318W, strain mcm21, active compounds read low 1.01 | S. cerevisiae deletion strains, locus YDR388W, active compounds read low 1.03 | S. cerevisiae deletion strains, locus YDR502C, strain sam2, active compounds read low 1.04 | S. cerevisiae deletion strains, locus YEL061C, strain CIN8, active compounds read low 1.01 | S. cerevisiae deletion strains, locus YER110C, active compounds read low 1.02 | S. cerevisiae deletion strains, locus YER155C, strain BEM2, active compounds read low 1.02 | S. cerevisiae deletion strains, locus YER167W, strain BCK2, active compounds read low 1.01 | S. cerevisiae deletion strains, locus YGL078C, strain dbp3, active compounds read low 1.02 | S. cerevisiae deletion strains, locus YGL086W, strain mad1, active compounds read low 1.01 | S. cerevisiae deletion strains, locus YGL248W, strain PDE1, active compounds read low 1.06 | S. cerevisiae deletion strains, locus YGR078C, strain PAC10, active compounds read low 1.02 | S. cerevisiae deletion strains, locus YGR135W, strain pre9, active compounds read low 1.07 | S. cerevisiae deletion strains, locus YGR252W, strain gcn5, active compounds read low 1.04 | S. cerevisiae deletion strains, locus YHR030C, strain SLT2, active compounds read low 1.01 | S. cerevisiae deletion strains, locus YHR079C, strain IRE1 (second series), active compounds read low 1.02 | S. cerevisiae deletion strains, locus YHR094C, strain hxt1, active compounds read low 1 | S. cerevisiae deletion strains, locus YHR129C, strain ARP1, active compounds read low 1.02 | S. cerevisiae deletion strains, locus YHR200W, strain rpn10, active compounds read low 1.03 | S. cerevisiae deletion strains, locus YIL066C, strain RNR3, active compounds read low 1.04 | S. cerevisiae deletion strains, locus YIL073C, strain SPO22, active compounds read low 1.08 | S. cerevisiae deletion strains, locus YIL125W, strain kgd1, active compounds read low 1.01 | S. cerevisiae deletion strains, locus YIR030C, strain dcg1, active compounds read low 1.03 | S. cerevisiae deletion strains, locus YJL095W, strain BCK1, active compounds read low 1.05 | S. cerevisiae deletion strains, locus YJL134W, strain LCB3, active compounds read low 0.995 | S. cerevisiae deletion strains, locus YJL168C, strain set2, active compounds read low 1.03 | S. cerevisiae deletion strains, locus YJL187C, strain SWE1 (second series), active compounds read low 1.04 | S. cerevisiae deletion strains, locus YJR043C, strain POL32, active compounds read low 1.01 | S. cerevisiae deletion strains, locus YKL009W, strain mrt4, active compounds read low 1.01 | S. cerevisiae deletion strains, locus YKL068W, active compounds read low 1.01 | S. cerevisiae deletion strains, locus YKL085W, strain MDH1 (second series), active compounds read low 1.01 | S. cerevisiae deletion strains, locus YKL085W, strain MDH1, active compounds read low 1.01 | S. cerevisiae deletion strains, locus YKL190W, strain CNB1, active compounds read low 1.01 | S. cerevisiae deletion strains, locus YKR001C, strain vps1, active compounds read low 1.04 | S. cerevisiae deletion strains, locus YLR039C, strain RIC1, active compounds read low 1.11 | S. cerevisiae deletion strains, locus YLR058C, strain SHM2, active compounds read low 1.02 | S. cerevisiae deletion strains, locus YLR102C, strain apc9, active compounds read low 1.01 | S. cerevisiae deletion strains, locus YLR268W, strain sec22, active compounds read low 0.997 | S. cerevisiae deletion strains, locus YLR342W, strain FKS1 (second series), active compounds read low 1.04 | S. cerevisiae deletion strains, locus YLR371W, strain rom2, active compounds read low 1.03 | S. cerevisiae deletion strains, locus YLR418C, strain cdc73, active compounds read low 1.08 | S. cerevisiae deletion strains, locus YML016C, strain PPZ1, active compounds read low 1 | S. cerevisiae deletion strains, locus YML032C, strain rad52, active compounds read low 1.01 | S. cerevisiae deletion strains, locus YML124C, strain tub3, active compounds read low 1 | S. cerevisiae deletion strains, locus YMR078C, strain ctf18, active compounds read low 1.02 | S. cerevisiae deletion strains, locus YMR223W, strain ubp8, active compounds read low 1.02 | S. cerevisiae deletion strains, locus YMR263W, strain SAP30, active compounds read low 1 | S. cerevisiae deletion strains, locus YMR307W, strain GAS1, active compounds read low 1.13 | S. cerevisiae deletion strains, locus YNL067W, strain RPL9B, active compounds read low 1.01 | S. cerevisiae deletion strains, locus YNL153C, strain GIM3, active compounds read low 1.06 | S. cerevisiae deletion strains, locus YNL233W, strain BNI4, active compounds read low 1.04 | S. cerevisiae deletion strains, locus YNL250W, strain rad50, active compounds read low 1.05 | S. cerevisiae deletion strains, locus YNL271C, strain bni1, active compounds read low 1.01 | S. cerevisiae deletion strains, locus YNL298W, strain CLA4, active compounds read low 1.02 | S. cerevisiae deletion strains, locus YNL307C, strain MCK1, active compounds read low 1.01 | S. cerevisiae deletion strains, locus YNR052C, strain pop2, active compounds read low 1.03 | S. cerevisiae deletion strains, locus YOL006C, strain TOP1, active compounds read low 1.06 | S. cerevisiae deletion strains, locus YOL012C, strain htz1 0.808 | S. cerevisiae deletion strains, locus YOL147C, strain pex11, active compounds read low 1 | S. cerevisiae deletion strains, locus YOR061W, strain CKA2, active compounds read low 1.01 | S. cerevisiae deletion strains, locus YOR069W, strain VPS5, active compounds read low 1.01 | S. cerevisiae deletion strains, locus YOR136W, strain idh2, active compounds read low 1.02 | S. cerevisiae deletion strains, locus YOR144C, strain elg1, active compounds read low 1.01 | S. cerevisiae deletion strains, locus YOR184W, strain ser1, active compounds read low 0.971 | S. cerevisiae deletion strains, locus YOR316C, strain cot1, active compounds read low 1.01 | S. cerevisiae deletion strains, locus YPL241C, strain CIN2, active compounds read low 0.99 | S. cerevisiae deletion strains, locus YPR119W, strain clb2, active compounds read low 1.02 | S. cerevisiae deletion strains, locus YPR141C, strain kar3, active compounds read low 1.01 | S. cerevisiae deletion strains, locus YPR163C, strain tif3, active compounds read low 1.03 | S. cerevisiae deletion strains, locus YPR167C, strain met16, active compounds read low 1.04 | S. cerevisiae deletion strains, strain wtn01, active compounds read low 1 | S. cerevisiae strains, strain wild type, active compounds read low 1.03
